Compounds without any hit were thinned out: in the full panel of roughly 83,000, 20% have a hit.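 Results are percent growth after 48 hours of single-concentration exposure. 100 means growth as in untreated cells, lower positive values show inhibition; negative values down to -100 show cell death.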 A number with no mark means an inactive call. The source made the active and inactive calls. The calls were made as follows: active = growth percent below 10; inactive = the rest.
Experiments:
Test in all cases: NCI-60 one-dose screen, 48 h (100 = growth as untreated, 0 = no growth, -100 = all killed)
Conditions in all cases: 10 µM unless noted
NCI-H23 lung = test system: NCI-H23 lung
NCI-H226 lung = test system: NCI-H226 lung
NCI-H322M lung = test system: NCI-H322M lung
HOP-62 NSCLC = test system: HOP-62 NSCLC
NCI-H460 lung = test system: NCI-H460 lung
HOP-92 NSCLC = test system: HOP-92 NSCLC
NCI-H522 lung = test system: NCI-H522 lung
A549/ATCC NSCLC = test system: A549/ATCC NSCLC
786-0 renal = test system: 786-0 renal
COLO 205 colon = test system: COLO 205 colon
DU-145 prostate = test system: DU-145 prostate
MALME-3M melanoma = test system: MALME-3M melanoma
MDA-MB-231 breast = test system: MDA-MB-231 breast
RXF 393 renal = test system: RXF 393 renal
SF-268 CNS = test system: SF-268 CNS
SF-295 CNS = test system: SF-295 CNS
SF-539 CNS = test system: SF-539 CNS
UACC-257 melanoma = test system: UACC-257 melanoma
M14 melanoma = test system: M14 melanoma
K-562 leukemia = test system: K-562 leukemia

Compound | growth (NCI-H23 lung) | growth (NCI-H226 lung) | growth (NCI-H322M lung) | growth (HOP-62 NSCLC) | growth (NCI-H460 lung) | growth (HOP-92 NSCLC) | growth (NCI-H522 lung) | growth (A549/ATCC NSCLC) | growth (786-0 renal) | growth (COLO 205 colon) | growth (DU-145 prostate) | growth (MALME-3M melanoma) | growth (MDA-MB-231 breast) | growth (RXF 393 renal) | growth (SF-268 CNS) | growth (SF-295 CNS) | growth (SF-539 CNS) | growth (UACC-257 melanoma) | growth (M14 melanoma) | growth (K-562 leukemia)
CC1(C)NCCC[C@]2(C)[C@H]3CC[C@@H]4[C@H]5[C@H](C(=O)/C=C/c6ccco6)CC[C@]5(CO)CC[C@@]4(C)[C@]3(C)CC[C@@H]12 | 89.1% | 94.8% | 92.6% | 91.8% | 56.2% | 70.1% | 88.3% | 87.2% | 74.4% | -2.99% (active) | 97.4% | 78.7% | 96.2% | 89.2% | 95.7% | 113% | 87.8% | 91.9% | 91.3% | 
COc1ccc(C/C(=C(\C)c2ccc(OCCN3CCCC3)cc2)c2ccc(OCCN3CCCC3)cc2)cc1 | 83.9% | 84.4% | 81.7% | 80.3% | 6.71% (active) | 26.4% | 56.8% | 69.3% | 69.1% | -25.8% (active) | 70% | 47.1% | 17.8% | 55.7% | 69.9% | 34.2% | 29.9% | 63.9% | -64.8% (active) | -64.1% (active)
O=C1c2cccc3c(-c4ccc5c(c4)ncn5C4CCCCC4)ccc(c23)C(=O)N1c1nc2ccccc2s1 | 86.4% | 84.1% | 91.7% | 82% | 94.8% | 76% | 78.2% | 100% | 93% | 89.8% | 105% | 93% | 74% | 105% | 94.1% | 90.4% | 95.7% | 101% | 93.8% | 
N#Cc1c(-c2cccc([N+](=O)[O-])c2)nc(SCC(=O)c2ccc(Cl)cc2)[nH]c1=O | 98.5% | 97.6% | 96.8% | 87.4% | 108% | 94.3% | 88.8% | 101% | 96.7% | 103% | 105% | 99.9% | 99.3% | 102% | 97.7% | 104% | 100% | 105% | 100% | 
c1ccc(-c2c(-c3ccccc3)[n+](Cc3ccc4ccccc4c3)c(-c3cccc4ccccc34)n2Cc2ccc3ccccc3c2)cc1 | -38.4% (active) | -42.3% (active) | 4.47% (active) | -84.7% (active) | -80% (active) | -53.9% (active) | -39.5% (active) | -45.1% (active) | -68.3% (active) | -65% (active) | -51.3% (active) | -87.9% (active) | -70.5% (active) | -94.3% (active) | -38.9% (active) | -86% (active) | -83.5% (active) | -42.5% (active) | -63.5% (active) | -3.62% (active)
CNCCn1c(=O)c2cc(OC)c(OC)cc2c2ccc3cc4c(cc3c21)OCO4 | -18.1% (active) | -98.8% (active) | -14.5% (active) | 3.19% (active) | -18.4% (active) | -5.84% (active) | -35.2% (active) | -81.2% (active) | -51% (active) | -61.6% (active) | 5.52% (active) | -85.3% (active) | 0.962% (active) | -76.1% (active) | 11.9% | 6.74% (active) | -30.4% (active) | -76.3% (active) | -50.5% (active) | 2.28% (active)
CN(CCN(C)c1ccc(C(=N)N)cc1)c1ccc(C(=N)N)cc1 | 86.3% | 84% | 93.1% | 102% | 92% | 35% | 92.4% | 103% | 107% | 134% | 98.9% | 57.9% | 91.3% | 118% | 109% | 94.1% | 93.2% | 92.6% | 103% | 
COc1ccc(-c2cnc3c(-c4cccc5ncccc45)cnn3c2)cc1 | 50% | 0.736% (active) | 42.7% | 4.66% (active) | 33.9% | 24.9% | 32.8% | 27.2% | 18.3% | 88.5% | 58.1% | 15% | -1.88% (active) | 26.7% | 19% | 32.2% | 30.8% | 51.3% | 76.8% | 

Source: PubChem BioAssay (NCI)
